Screening data from PubChem.
Compounds with a hit are over-represented: about 3.8% of the library has one in this group of screens.
proKLK7 act: proKLK7 (human) activation, primary screen. P49862. hit rate 0.9% among 370,000. AID 652039. purified proKLK7, EDANS-DABCYL substrate fluorescence; 100% is mature enzyme control, 0% vehicle. activation, % at 7 µM;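 active = activation above the mean of all tested compounds plus 3 SD, computed per campaign excluding outliers beyond control limits, cut at about 13% in these data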
Target sequence (P49862 whole entry, looked up): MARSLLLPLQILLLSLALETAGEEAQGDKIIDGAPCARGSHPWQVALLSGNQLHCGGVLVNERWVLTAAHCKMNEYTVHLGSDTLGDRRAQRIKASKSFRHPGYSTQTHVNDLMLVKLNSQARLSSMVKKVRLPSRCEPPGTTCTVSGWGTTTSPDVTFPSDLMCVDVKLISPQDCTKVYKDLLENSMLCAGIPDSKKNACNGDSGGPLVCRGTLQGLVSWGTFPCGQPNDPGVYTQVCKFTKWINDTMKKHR
ADAM17 inh: inhibitors of human ADAM17 | P78536 | recombinant ADAM17, EDANS/DABCYL FRET peptide cleavage | inhibition, % at 6.95 µM | hit rate 0.83% among 370,000 | AID 720648;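 active = inhibition above the mean of compounds lying between control limits plus 3 SD, set per campaign, cut at about 8.5% in these data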;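 note: 0% = DMSO-only wells as the low control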
Ecoli rRNA inh: selective bacterial rRNA inhibition in E. coli; E. coli WT GFP vs humanized-ribosome RFP mutants, fluorescence, 24 h; stronger effect = lower value; DMSO median 0, no signal -100; GFP signal change (wild-type ribosome), % (test concentration not listed); hit rate 1.6% among 350,000; AID 720706;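 active = significant combined selectivity score with lowered wild-type GFP, culture density cut under 30%, mutant RFP and density less affected; inactive = any of these conditions unmet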
FGF22 binding: binders of recombinant human FGF22 by thermal shift. SYPRO orange fluorescence; percent of sucrose octasulfate shift, DMSO zero. hit rate 1.5% among 340,000. Q9HCT0. activity (Tm shift, normalised), % at 9.99 µM. AID 651658;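 active = mean Tm shift, scaled 0 neutral to 100 positive control, at about 1.3% or above, every replicate too, limit read from the data; inconclusive = no clear call, values can overlap the other calls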
Target sequence (Q9HCT0 whole entry, looked up): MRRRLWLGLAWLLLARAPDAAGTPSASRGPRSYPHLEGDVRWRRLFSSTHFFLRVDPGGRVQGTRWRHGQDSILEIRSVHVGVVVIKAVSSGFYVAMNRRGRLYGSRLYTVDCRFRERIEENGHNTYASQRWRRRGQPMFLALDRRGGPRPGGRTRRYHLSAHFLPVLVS
ADAM10 inh: inhibits human ADAM10; AID 720582; inhibition, % at 7 µM; hit rate 0.62% among 370,000; O14672; recombinant ADAM10, EDANS/DABCYL FRET peptide cleavage, 3 h;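 active = inhibition above a per-campaign cutoff equal to the mean of compounds falling between control-based bounds plus 3 SD, cut at about 20% in these data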;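 note: 0% = DMSO wells while the 100% control is not disclosed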
HepG2 tox: HepG2 cell cytotoxicity. shares compounds with Ecoli rRNA inh. HepG2 viability, ATP luminescence, 72 h. activity change, negative = cytotoxicity, unspecified at 26 µM. 30 tested, under 10 active. AID 743480;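 active = compounds whose fitted half-maximal signal-loss concentration is at most twice their highest valid dose; inconclusive = flat curve with 30 to 70% signal loss, or poor fit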
AID977621: wild-type E. coli growth inhibition versus H69 humanized strain – H69 mutant RFP, wild-type GFP, cherry-pick, dose response | shares compounds with Ecoli rRNA inh | fluorescence, 24 h | activity change, negative = inhibition at 50 µM | 1,900 tested, under 10 active | AID 977621;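 active = Wild-type ribosome reporter drop at least double the humanized mutant ribosome reporter drop, growth loss under a set limit; inconclusive = no clear call, values can overlap the other calls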;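 note: wild-type GFP and H69 mutant RFP strains grown together 50/50 in each well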
AID977628: growth of wild-type and h24-humanized E. coli strains – h24 mutant RFP vs wild-type GFP, cherry-pick, dose response | shares compounds with Ecoli rRNA inh | E. coli WT GFP strain growth, fluorescence, 24 h | activity change, negative = inhibition at 50 µM | 1,900 tested, under 10 active | AID 977628;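 active = compound lowering the normal-ribosome reporter at least twice as much as the humanized-ribosome reporter, growth loss under a set limit; inconclusive = no clear call, values can overlap the other calls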;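 note: wild-type GFP and h24 humanized RFP strains co-cultured 1 to 1 per well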
Starred values were filed as active, the others as inactive; i = inactive; ? = inconclusive; · = not tested or not shown; ! = a repeat was not active.

SMILES	proKLK7 act	ADAM17 inh	Ecoli rRNA inh	FGF22 binding	ADAM10 inh	AID977621	AID977628	others
O=C(C1CC1)N1CC(=O)N2[C@H](CO)[C@@H](c3ccc(C#Cc4cccc(F)c4)cc3)[C@H]2C1	·	·	-5	·	·	·	·
CN(CC(=O)Nc1ccc(Cl)c(C(F)(F)F)c1)C(=O)COc1cccc2cccnc12	0	0	4	-1	-21	·	·
CCc1nnc(NS(=O)(=O)c2ccc(NC(=O)c3cccc4ccccc34)cc2)s1	0	2	-19*	0	9	1.4	?
CSc1nc2ccc(NS(=O)(=O)c3ccc([N+](=O)[O-])cc3)cc2s1	0	-3	-22*	0	7	-14	-7.9
Cc1cccc(S(=O)(=O)N[C@H]2CC[C@H](CCNC(=O)c3cnccn3)O[C@H]2CO)c1	·	·	-1	0	·	·	·
CC(=O)c1cccc(Nc2c3c(nc4ccccc24)CCC3)c1	0	-7	-19	0	-5	·	·
C[C@@H]1CN([C@H](C)CO)C(=O)c2cc(NC(=O)NC3CCCCC3)ccc2O[C@@H](C)CCCCO[C@@H]1CN(C)S(=O)(=O)c1ccc(F)cc1	·	·	-4	-1	·	·	·
Cc1ccc(-c2nc(-c3ccncc3)no2)cc1	0	-2	6	0	5	·	·
COc1ccc(C)c2sc(N(CCN(C)C)C(=O)c3ccc(S(=O)(=O)N(C)c4ccccc4)cc3)nc12	1	-2	-12*	0	-5	·	-0.093
COc1cc2c(cc1OC)CN(CC(=O)Nc1ccccc1SC)CC2	0	-7	-20*	43*	-8	0.48	-7
C[C@H](CO)N1C[C@H](C)[C@H](CN(C)C(=O)CCCN(C)C)OCCCC[C@H](C)Oc2ccc(NC(=O)Nc3cccc4ccccc34)cc2C1=O	·	·	-1	0	·	-7.2	?
COc1cccc(-c2ccc(NC(=O)C3CCCN(Cc4cnn(C(C)C)c4)C3)cc2)c1 (centres undefined)	0	0	-24*	0	6	·	-0.47
CN(Cc1ccc([N+](=O)[O-])cc1)c1ccccc1	0	-2	-26*	0	-5	-8.7	-8.9
Cc1c(CCOC(=O)c2cc([N+](=O)[O-])cc([N+](=O)[O-])c2)sc[n+]1CC(=O)c1ccccc1	0	2	6	0	3	·	·
O=C(Cc1ccccc1Cl)Nc1nc2ccccc2[nH]1	-2	-6	-20*	0	-4	-8.9	?
C[C@@H]1CN([C@@H](C)CO)C(=O)c2c(c3ccccc3n2C)-c2ccccc2CO[C@H]1CN(C)Cc1ccccc1	·	·	-38	·	·	·	·
C[C@@H]1CCCCO[C@@H](CN(C)C(=O)CCCN(C)C)[C@H](C)CN([C@@H](C)CO)C(=O)c2cc(NC(=O)Nc3cccc4ccccc34)ccc2O1	·	·	0	0	·	·	?
O=C(Nc1ccccc1F)N1CC(=O)N2[C@H](C1)[C@@H](c1ccc(C#CC3CCCC3)cc1)[C@@H]2CO	·	·	-11	·	·	·	·
CC(C)CC#Cc1ccc2c(c1)O[C@H](CN(C)Cc1ccccn1)[C@H](C)CN([C@@H](C)CO)S2(=O)=O	·	·	-29	0	·	·	·
COc1ccc(NC(=O)c2cccs2)cc1C(=O)N1CCN(c2ccccc2)CC1	0	-5	-21*	0	-5	-7	-14
O=[N+]([O-])c1ccccc1Oc1ccc(Cl)c2cccnc12	0	-1	-29*	0	-3	-14	·
c1cn2cc(-c3ccc(CN4CCOCC4)cc3)ccc2n1	0	-7	7	0	-29	·	·
COc1cccc(S(=O)(=O)N2CCCCN3[C@H](CO)[C@H](c4ccc(C#CC(C)C)cc4)[C@@H]3C2)c1	·	·	-4	0	·	4.6	·
Cc1ccccc1S(=O)(=O)c1cc2ccccc2nc1N	7	-202	-30*	0	i	1	·
COc1ccc(CN(C)C(=O)c2cc(-c3ccc(OC)c(OC)c3)nc3ccccc23)c(OC)c1	0	-51	-23*	0	-181	-3.3	-3.5
SMILES	proKLK7 act	ADAM17 inh	Ecoli rRNA inh	FGF22 binding	ADAM10 inh	AID977621	AID977628	others
COc1cc(-c2cc(C(=O)Nc3cc(S(=O)(=O)N4CCOCC4)ccc3O)c3ccccc3n2)cc(OC)c1OC	0	2	3	1	2	·	·
CC(C)CC#Cc1ccc([C@H]2[C@@H](CO)N3CCCCN(S(=O)(=O)Cc4ccccc4)C[C@H]23)cc1	·	·	-21*	0	·	·	?
COc1ccc(NC(=O)O[C@H](c2ccc(OCCO)cc2)[C@@H](C)CCO)cc1	·	·	·	-1	·	·	·
COc1ccc(-n2nc3cc(N)c(Br)cc3n2)cc1	-1	-46	-27*	0	-101	-1.5	-11
CN(C(=O)c1ccccn1)c1nnc(-c2cccnc2)s1	3	-3	5	·	-7	·	·
COc1cc2c(cc1OC)C1(C)N(CC2)C(C(C)=O)=NN1c1ccc(Cl)cc1 (centres undefined)	9	-38	-17*	0	-130	-3.4	·
COc1cccc2cc(C(=O)c3ccccc3)oc12	-1	-2	13	0	-2	·	·
O=[N+]([O-])c1cccc(COc2ccc(CN3CCOCC3)cc2)c1	0	1	-17*	0	-7	-5	-8.8
COc1cccc(S(=O)(=O)N2CCCCN3[C@H](CO)[C@@H](c4ccc(C#CC(C)C)cc4)[C@H]3C2)c1	·	·	-47*	0	·	·	?
O=C(O)c1cc2ccc3ccccc3c2[nH]1	0	-12	-26*	1	-39	-5.3	·
CCC(=O)N(C)C[C@@H]1Oc2cc(C#CC3CCCCC3)ccc2S(=O)(=O)N([C@@H](C)CO)C[C@@H]1C	·	·	-3	-1	·	·	·
C[C@H]1CN(C)C(=O)c2cccc(NS(C)(=O)=O)c2O[C@@H]1CN(C)C	·	·	1	·	·	·	·
CC1CCCN(C(=O)c2ccc3c(=O)n(C4CCCC4)c(=S)[nH]c3c2)C1 (centres undefined)	0	-1	15	0	3	·	·
C[C@H]1CCCCO[C@H](CN(C)C(=O)CCCN(C)C)[C@@H](C)CN([C@@H](C)CO)C(=O)c2cc(NC(=O)Nc3cccc4ccccc34)ccc2O1	·	·	0	-1	·	?	11
COc1ccc(CNC(=O)c2cc3c(s2)CN(Cc2ccccc2)C3)cc1	0	-2	-22*	0	-2	-20	·
CC1(Cc2ccccc2C#N)C(=O)Nc2cc(-c3ccccc3Cl)ccc21 (centres undefined)	1	-2	-11*	0	1	·	·	HepG2 tox=8.5
O=c1cc(-c2ccccc2)c2ccc(O)c(CN3CCCCC3)c2o1	11	-60	·	·	-228	·	·
COCC#Cc1ccc2c(c1)O[C@@H](CN(C)S(=O)(=O)c1cccc(F)c1)[C@@H](C)CN([C@H](C)CO)S2(=O)=O	1	0	-20*!	0	-4	-22	·
